Screening data: PubChem, The Scripps Research Institute Molecular Screening Center
NR5A2 inv ag: inverse agonists of human LRH-1 (NR5A2) | O00482 | HEK293T StAR-luciferase reporter, LRH-1 transfected, 24 h | inhibition, % at 3.6 µM | 0.13% of 360,000 active | AID 602396;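 active = inhibition above the mean inhibition of all tested compounds plus 3 SD, cut at about 73% in these data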
GalR3 antagonist: blocks the human galanin receptor 3; HEK293 GalR3-CNG cAMP membrane potential fluorescence; galR3 body fused to GalR1 C-terminus; 0.44% of 360,000 active; inhibition, % at 3 µM; AID 651719; O60755;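 active = inhibition above the screen-wide average plus 3 SD, cut at about 13% in these data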;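 note: forskolin and galanin both at EC90 stimulate the cells; cAMP rise reported by CNG channel membrane potential dye signal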
SRC2 inh: inhibits human steroid receptor coactivator 2 | Q15596 | AID 651957 | inhibition, % at 9 µM | 0.17% of 370,000 active | HEK293 GAL4-SRC2 luciferase reporter, luminescence;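 active = inhibition above the mean inhibition of all tested compounds plus 3 SD, set per campaign, cut at about 52% in these data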
NCOA3 inh: human NCOA3 inhibition; AID 588352; 0.17% of 360,000 active; inhibition, % at 3.6 µM; Q9Y6Q9; HEK293 GAL4-SRC3 luciferase reporter, luminescence;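 active = inhibition above a per-campaign cutoff, the mean of all compounds plus 3 SD, cut at about 60% in these data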;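 note: higher means less SRC3-driven luciferase light from the GAL4 reporter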
NR2F2 inh: NR2F2 (human) inhibition, primary screen; HEK293T NGFI-A luciferase reporter, luminescence; inhibition, % at 8.6 µM; AID 686940; 0.7% of 370,000 active;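 active = inhibition above a per-plate cutoff, mean inhibition of test wells between control levels plus 3 SD, cut at about 38% in these data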;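 note: cells cotransfected with COUP-TFII expression vector driving the NGFI-A reporter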
NCOA1 inh: inhibits human SRC1 coactivator; Q15788; HEK293 GAL4-SRC1 luciferase reporter, luminescence; inhibition, % at 3.6 µM; 0.12% of 360,000 active;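 active = inhibition above the campaign mean plus 3 SD, with each screening campaign given its own cutoff, cut at about 60% in these data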
Target sequence (Q15788 whole entry, looked up, the tested form may be a part): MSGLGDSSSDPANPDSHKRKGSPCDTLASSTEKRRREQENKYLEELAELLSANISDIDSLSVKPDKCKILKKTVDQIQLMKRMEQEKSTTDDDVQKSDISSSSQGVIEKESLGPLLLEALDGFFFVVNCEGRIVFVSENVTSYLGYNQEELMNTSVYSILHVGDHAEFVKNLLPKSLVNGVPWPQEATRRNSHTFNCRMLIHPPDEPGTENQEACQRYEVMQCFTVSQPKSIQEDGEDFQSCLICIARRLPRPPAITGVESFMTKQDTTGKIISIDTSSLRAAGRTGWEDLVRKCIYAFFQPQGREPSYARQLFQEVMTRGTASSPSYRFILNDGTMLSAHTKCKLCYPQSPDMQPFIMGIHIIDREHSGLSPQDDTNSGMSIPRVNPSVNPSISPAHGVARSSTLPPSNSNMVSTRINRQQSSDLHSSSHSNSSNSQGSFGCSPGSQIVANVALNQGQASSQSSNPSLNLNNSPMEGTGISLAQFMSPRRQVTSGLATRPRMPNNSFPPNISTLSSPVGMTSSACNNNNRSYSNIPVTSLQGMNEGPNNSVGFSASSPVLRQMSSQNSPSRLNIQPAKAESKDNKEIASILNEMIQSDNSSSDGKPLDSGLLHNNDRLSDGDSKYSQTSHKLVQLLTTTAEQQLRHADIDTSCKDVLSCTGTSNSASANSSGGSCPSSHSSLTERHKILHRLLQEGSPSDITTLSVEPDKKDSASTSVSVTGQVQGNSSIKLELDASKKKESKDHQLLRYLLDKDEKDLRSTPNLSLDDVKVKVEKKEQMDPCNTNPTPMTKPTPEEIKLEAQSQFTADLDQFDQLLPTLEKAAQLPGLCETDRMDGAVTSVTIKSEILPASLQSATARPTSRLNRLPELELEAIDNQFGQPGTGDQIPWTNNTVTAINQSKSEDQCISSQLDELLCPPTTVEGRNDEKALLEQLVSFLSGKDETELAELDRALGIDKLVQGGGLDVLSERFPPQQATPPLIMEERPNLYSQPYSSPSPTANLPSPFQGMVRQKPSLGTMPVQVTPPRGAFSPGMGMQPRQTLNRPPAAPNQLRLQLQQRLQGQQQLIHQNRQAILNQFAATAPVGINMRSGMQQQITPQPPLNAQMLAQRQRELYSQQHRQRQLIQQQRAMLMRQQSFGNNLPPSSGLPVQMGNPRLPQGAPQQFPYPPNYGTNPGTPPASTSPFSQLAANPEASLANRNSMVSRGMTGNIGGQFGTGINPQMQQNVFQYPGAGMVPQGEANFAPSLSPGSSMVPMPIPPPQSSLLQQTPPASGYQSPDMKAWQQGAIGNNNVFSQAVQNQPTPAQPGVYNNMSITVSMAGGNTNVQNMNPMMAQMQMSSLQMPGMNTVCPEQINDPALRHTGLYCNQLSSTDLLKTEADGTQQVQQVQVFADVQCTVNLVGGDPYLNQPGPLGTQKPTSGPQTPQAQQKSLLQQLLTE
GalR3 conf: GalR3 (human) antagonism, confirmation. HEK293 GalR3 CNG cAMP biosensor, membrane potential fluorescence; galR3 fused to GalR1 carboxy tail; challenged with forskolin and galanin at EC90. 59% of 1,600 active. AID 652245. shares compounds with GalR3 antagonist. inhibition, % at 3 µM;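 active = inhibition above the primary screen's cutoff, the mean inhibition of all screened compounds plus 3 SD, cut at about 13% in these data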
HEK-CNG parental: counter-screen for GalR3 antagonists: nonspecific agonists in parental HEK-CNG cells. 10% of 1,600 active. HEK293-CNG parental cells, cAMP membrane potential fluorescence; normalised: DMSO wells 0%, forskolin wells 100%. AID 652268. activation, % at 3 µM. shares compounds with GalR3 antagonist; in the data active = activation above about 1.3%
A number is an active result; 0 = inactive; - = not tested or not shown. A selection: hits, their analogues and other compounds. The true share with any hit is near 1.1%.

SMILES	NR5A2 inv ag	GalR3 antagonist	SRC2 inh	NCOA3 inh	NR2F2 inh	NCOA1 inh	GalR3 conf	HEK-CNG parental
O=C1/C(=C/c2cccnc2)CC/C1=C\c1cccnc1	0	0	0	0	0	0	-	-
COc1cc(OC)c2c(O)c3c(=O)cc(C)oc3c(-c3c(OC)cc4cc5c(c(O)c4c3O)C(=O)CC(C)(O)O5)c2c1 (stereo unspecified)	-	-	0	-	0	-	-	-
COc1ccccc1-n1c(-c2cc(-c3ccc(F)cc3)n[nH]2)n[nH]c1=S	0	14	0	0	0	0	13	0
CCN(CC(=O)NCCCN1CCOCC1)S(=O)(=O)c1ccc(F)cc1	0	19	0	0	0	0	0	0
COCCCn1c(-c2ccccc2Cl)n[nH]c1=S	0	-	0	0	0	0	0	0
CCN=C1S/C(=C\c2cc(OCC)c(O)cc2Br)C(=O)N1CC	0	16	0	0	0	0	21	0
Nc1cnn(C2OC(CO)C(O)C2O)c(=O)n1 (stereo unspecified)	0	21	0	0	0	0	0	0
CCCc1nc(NCc2ccccc2)c(C#N)c2c1CCCC2	0	17	0	0	0	0	0	0
C#CCNC(=O)C[C@H]1C[C@@]2(C(=O)OC)C(=C[C@H](COCc3ccccc3)O[C@@H]2C)N(Cc2ccc(Cl)cc2Cl)C1=O	-	-	0	-	0	-	-	-
COc1ccc(-c2ccc(C(=O)NCc3ccc(F)c(F)c3)c3occc23)c(C)c1	0	0	0	0	0	0	-	-
COc1ccc(C(=O)NC2CCCN(Cc3ccccc3F)C2)c(OC)c1OC (stereo unspecified)	0	16	0	0	0	0	0	0
O=S1(=O)CC2c3ccccc3CN2CN1C1CCCC1 (stereo unspecified)	-	-	0	-	0	-	-	-
COC(=O)[C@]12C[C@H](CC(=O)N3CCCCC3)C(=O)N(Cc3ccc(Cl)cc3Cl)C1=C[C@H](C1CCCC1)O[C@@H]2C	-	-	0	-	0	-	-	-
CCNC(=O)c1ccc(NC(=O)CC2SC(N3CCCCC3)=NC2=O)cc1 (stereo unspecified)	0	16	0	0	0	0	0	0
COc1ccccc1CC(=O)Nc1cccc(S(=O)(=O)N2CCOCC2)c1	0	0	0	0	0	0	-	-
COc1ccc(NS(=O)(=O)c2cccc(C(=O)NC3CCN(Cc4ccccc4)CC3)c2)cc1	0	0	0	0	0	0	-	-
CC(C)C[C@H]1COc2cc(Br)ccc2S(=O)(=O)N1Cc1cn(CCC2OCCCO2)nn1	-	-	0	-	0	-	-	-
COCCNc1nc(NCc2cccc(OC)c2)c2sccc2n1	0	0	0	0	0	0	-	-
CCCNC(=O)C[C@H]1CC[C@H]2[C@@H](COc3ccc(NC(=O)c4cncs4)cc3C(=O)N2C)O1	-	-	0	-	0	-	-	-
O=C(Nc1cccc(S(=O)(=O)N2CCOCC2)c1)c1cccc(S(=O)(=O)N2CCCCC2)c1	0	0	0	0	0	0	-	-
COC(=O)c1c(-c2ccc(OC)cc2)sc2cc3c(cc12)OCO3	0	13	0	0	0	0	18	0
Nc1nnc(SCC(=O)NCCOc2ccccc2)s1	0	18	0	0	0	0	0	0
Cc1ccc(CN2CCN(/N=C/c3ccc(C(F)(F)F)cc3)CC2)cc1	0	16	0	0	0	0	0	0
CC[C@@H]1/C(=C/c2ccccc2)N2C(=O)C[C@@H](c3ccccc3)N=C2N1Cc1ccc(OC)cc1OC	-	-	-	-	0	-	-	-
O=C(Nc1ncc([N+](=O)[O-])s1)c1ccc2c(c1)OCO2	0	0	0	0	0	0	-	-
COc1ccc(-c2c3c(cc4ncn(Cc5ccccc5)c24)COC3=O)cc1	0	27	0	0	0	0	52	0
Cc1ccc(C(=S)N2CCN(Cc3ccccc3)CC2)cc1	0	0	0	0	0	0	-	-
N#Cc1c(N)nc(SCC(=O)NC2CCCCC2)c(C#N)c1-c1ccc(Cl)cc1	0	0	0	0	0	0	-	-
